GIRK2 act: activators of NPY4-receptor-primed GIRK2 channels, summary, cell-based, HEK293, thallium flux | G protein-activated inward rectifier potassium channel 2 (Homo sapiens), P48051 | HEK293 GIRK2/NPY4 cells, thallium flux fluorescence | activation (% efficacy), % for hits at 37.5 µM | 34,000 tested, under 10 active;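 active means primary screen hit, no activity in plain HEK293 cells, and in GIRK2-only cells above 5% efficacy rising with concentration; inactive means the rest, including fluorescent compounds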;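 further: efficacy is normalized control-subtracted fluorescence 15 s after thallium addition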
Target sequence (P48051 whole entry, looked up): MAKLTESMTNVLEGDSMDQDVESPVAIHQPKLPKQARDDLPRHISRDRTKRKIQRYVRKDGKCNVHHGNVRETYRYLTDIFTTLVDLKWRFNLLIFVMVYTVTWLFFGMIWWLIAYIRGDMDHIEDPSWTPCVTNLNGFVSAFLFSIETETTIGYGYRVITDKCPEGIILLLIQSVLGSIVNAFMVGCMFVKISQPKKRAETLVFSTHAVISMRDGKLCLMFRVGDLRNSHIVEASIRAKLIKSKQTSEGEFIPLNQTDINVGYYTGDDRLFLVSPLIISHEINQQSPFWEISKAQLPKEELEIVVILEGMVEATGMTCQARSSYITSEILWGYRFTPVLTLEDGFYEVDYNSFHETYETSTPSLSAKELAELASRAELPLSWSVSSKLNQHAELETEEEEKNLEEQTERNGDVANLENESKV
AMPAR-TARP mod: modulators of GluA2-stargazin AMPA receptor complexes, primary screen, cell-based, membrane potential dye | 3.5% of 40,000 active | HEK293 GluA2+stargazin, membrane potential dye (FDSS), glutamate EC50; hits were called plate by plate, in both directions | AID 1259245, 2017 | calls only at 30 µM | Voltage-dependent calcium channel gamma-2 subunit (Mus musculus) + Glutamate receptor 2 …;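 active means any of four per-well response measures lying three or more SD from its plate-wide compound average, in either direction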
Of the large screens only hits and unclear results are named; the others gave an inactive call; ! = not active in a repeat. The entries come from a sample that favours hits as a whole.

CC1=NN(c2ccccc2)C(=O)C1C(=O)c1ccc(S(=O)(=O)N2CCCCC2)cc1 (centres undefined)	none
N#C/C(=C\c1ccnc2ccccc12)c1nc(-c2ccc(F)cc2)cs1	none
Cc1ccc(OCC(O)Cn2c(N3CCCC3)nc3c2c(=O)n(C)c(=O)n3C)cc1C (centres undefined)	none (no result: GIRK2 act)
COc1ccc(-c2nnc(NC(=O)c3cc(C)nn3C)o2)cc1OC	AMPAR-TARP mod active
COc1ccccc1CCNC(=O)CCc1sc(C)nc1-c1cccs1	none
Cc1cccc(N(C)S(=O)(=O)c2cc(N(C)S(=O)(=O)c3ccccc3)c(C)cc2C)c1	none (no result: GIRK2 act)
COCc1c(C(=O)Nc2ccc(NC(C)=O)cc2)nnn1-c1cc(C)cc(C)c1	none
CCCCn1c(=O)c2c(nc3n2CC(C)CN3c2ccccc2OC)n(C)c1=O (centres undefined)	none (no result: GIRK2 act)
CCn1ccnc1N1CCN(C(=O)CC(C)(C)C)CC1	none
Cc1ccc(NC(=O)C(=O)NCCN2CCN(c3ccc(Cl)cc3)CC2)cc1C	none
CN1CCC(CNC(=O)C(=O)Nc2cc(Cl)ccc2C#N)CC1	none
O=C(c1cccs1)N(C(=O)N1CCCCC1)c1ccc(Cl)cc1	AMPAR-TARP mod active (no result: GIRK2 act)
COc1ccc(-n2nnnc2SC(C)C(=O)Nc2ccccc2OC)cc1 (centres undefined)	AMPAR-TARP mod active (no result: GIRK2 act)
CCOC(=O)Nc1ccc2c(c1)NC(=O)C(C)(C)CO2	none
COc1cc([N+](=O)[O-])ccc1NC(=O)c1ccc(=O)n(Cc2ccc(Cl)cc2)c1	none
O=C(NCCN1CCN(C(=O)c2cc(=O)c3ccccc3o2)CC1)c1ccsc1	none
CCOC(=O)Nn1cnc2c(cnn2C(C)(C)C)c1=O	none
CCN1CCc2nc(N)sc2C1	AMPAR-TARP mod active
COc1ccc(-c2nnc3ccc(OCCNC(=O)C4CC4)nn23)cc1	AMPAR-TARP mod active
COc1ccc(CNC(=O)C(=O)Nc2ccc(N3CCCS3(=O)=O)cc2)cc1	none (no result: GIRK2 act)
COC(=O)N1CCC(CNC(=O)c2ccco2)CC1	none
CC(=O)NS(=O)(=O)c1ccc(NC(=O)Cn2cnc(-c3ccc(C)cc3)cc2=O)cc1	none (no result: AMPAR-TARP mod)
Cn1c(=O)c2c(SCC(=O)N3CCOCC3)ccnc2n(C)c1=O	AMPAR-TARP mod active (no result: GIRK2 act)
COc1ccc(OC)c2sc(N(CCN3CCOCC3)C(=O)c3ccc(Cl)s3)nc12	none (no result: GIRK2 act)
Cc1ccc(S(=O)(=O)CCCC(=O)Nc2ccccc2Oc2ccccc2)cc1	AMPAR-TARP mod active
Cc1cc(N2CCN(C(=O)COc3ncccn3)CC2)nc(N2CCCCC2)n1	none (no result: AMPAR-TARP mod)
O=C(CCc1csc(NS(=O)(=O)c2ccccc2)n1)NCc1ccc2c(c1)OCO2	none
CCOc1ccc(NC(=O)C23CC4CCC(CC(C4)C2)C3)cc1	AMPAR-TARP mod active (no result: GIRK2 act)
CCc1ccccc1-n1c(-c2ccccc2)cn2c3c(=O)n(CCOC)c(=O)n(C)c3nc12	AMPAR-TARP mod active (no result: GIRK2 act)
COc1ccc(S(=O)(=O)N2CCCc3cc(NC(=O)C(C)(C)C)ccc32)cc1	AMPAR-TARP mod active (no result: GIRK2 act)
O=C(Nc1nc(-c2cccnc2)cs1)C1CCN(S(=O)(=O)c2ccc(Cl)s2)CC1	AMPAR-TARP mod active (no result: GIRK2 act)
O=C(Cc1cc(-c2ccccc2)on1)N1CCc2ccccc2C1	none (no result: AMPAR-TARP mod)
Cc1ccc(C(CNC(=O)COc2ccc3ccccc3c2)N2CCOCC2)cc1 (centres undefined)	AMPAR-TARP mod active
CN(C)CCNC(=O)C(=O)NCCC(O)c1ccco1 (centres undefined)	none
Cc1nc(-n2cccc2)sc1C(=O)NCc1ccc(F)cc1F	none
COc1cccc(CNC(=O)C(=O)NCC2CCN(C(=O)c3ccccc3F)CC2)c1	none
O=C(CCc1ccccc1)NCCn1ncc2c(N3CCCC3)ncnc21	none
O=C(Nc1cccc(N2CCCS2(=O)=O)c1)c1cccc([N+](=O)[O-])c1	none (no result: GIRK2 act)
Cc1ccc(N2CCCS2(=O)=O)cc1NC(=O)NCCCc1ccccc1	none
O=C(NCc1cccc2ccccc12)NCC1CCN(C(=O)COc2ccccc2)CC1	AMPAR-TARP mod active
O=C(NCCCN1CCOCC1)C(=O)Nc1ccc(F)c([N+](=O)[O-])c1	AMPAR-TARP mod active
CC1(C)CC(=O)C2=C(C1)NC1=C(C(=O)c3ccccc31)C2c1cccnc1 (centres undefined)	none (no result: GIRK2 act)
CCOC(=O)c1sc2cccc(F)c2c1S(=O)(=O)Nc1ccc2c(c1)OCO2	none (no result: GIRK2 act)
CC(O)(CNC(=O)C(=O)Nc1ccc2c(c1)OCO2)c1ccccc1 (centres undefined)	none (no result: AMPAR-TARP mod)
CC(C)(C)NC(=O)N1CCC(CNC(=O)c2cccc3ccccc23)CC1	none (no result: AMPAR-TARP mod)
O=S(=O)(/C=C/c1ccccc1)N1CCC(COCc2ccc(Cl)cc2)CC1	none
Cc1cc(C)n(-c2nc3c(c(=O)n2CC(=O)N(C)c2ccccc2)CCC3)n1	none
COc1ccc(CC(=O)Nc2cc(C3CC3)nn2-c2nc(C(C)C)cc(=O)[nH]2)cc1OC	none
CC(O)(CNS(=O)(=O)c1ccc2c(c1)OCCO2)c1ccc(-c2ccccc2)cc1 (centres undefined)	none
O=C(Nc1ccc(F)c(F)c1)c1n[nH]c2ccccc12	AMPAR-TARP mod active (no result: GIRK2 act)
COC(=O)c1sccc1NC(=O)CSc1nccn2nc(-c3ccc(C)cc3)cc12	none (no result: AMPAR-TARP mod)
COCC(=O)Nc1cc(-c2ccco2)nn1-c1nc(C)cc(=O)[nH]1	none
Cc1ccc(N2CCCS2(=O)=O)cc1NC(=O)Nc1ccc(Cl)c(Cl)c1	none
COc1cc([N+](=O)[O-])ccc1NC(=O)c1ccc(=O)n(Cc2ccc(F)cc2)c1	AMPAR-TARP mod active
COc1ccccc1NC(=O)NCC(c1cccn1C)N1CCCC1 (centres undefined)	none
COc1ccc(C)c2sc(N(Cc3ccncc3)C(=O)/C=C/c3ccc([N+](=O)[O-])cc3)nc12	AMPAR-TARP mod active
O=C(Nc1nnc(CCS(=O)(=O)c2ccccc2)o1)c1ccco1	none
O=C(/C=C/c1ccco1)N1CCC(CNS(=O)(=O)c2cc(Cl)ccc2Cl)CC1	none
CCOc1ccc(C(=O)c2cnc3ccc(Cl)cc3c2N2CCCC2)cc1	none (no result: GIRK2 act)
CCc1nnc2ccc(S(=O)(=O)N(Cc3ccccc3)c3ccccc3)cn12	none
Cc1cc(NC(=O)C(=O)NCC(c2cccs2)N2CCOCC2)c2ccccc2n1 (centres undefined)	AMPAR-TARP mod active (no result: GIRK2 act)
CCS(=O)(=O)c1ccc(CC(=O)N2CCN(c3nc4c(C)ccc(Cl)c4s3)CC2)cc1	AMPAR-TARP mod active (no result: GIRK2 act)
CC(C)(C)n1nc2c(c1-n1cccc1)CN(C(=O)c1cccs1)C2	none
COc1ccc(C(=O)NCC(c2cccc(OC)c2)N2CCOCC2)cc1 (centres undefined)	none
CN1C(=O)Cc2cc(NC(=O)Nc3ccc(Cl)c(Cl)c3)ccc21	none
O=C1CC(c2nc3ccccc3n2CC2CCCCC2)CN1CCc1ccccc1 (centres undefined)	AMPAR-TARP mod active (no result: GIRK2 act)
CN1CC(c2nc3ccccc3n2CCCc2ccccc2)CC1=O (centres undefined)	none (no result: GIRK2 act)
Cc1cc(NC(=O)c2c(F)cccc2F)n(-c2nc3c(cnn3-c3ccc(C)c(C)c3)c(=O)[nH]2)n1	AMPAR-TARP mod active
CCCNC(=O)CCCCn1c(=O)c2ccccc2n(CC(=O)Nc2ccc(OC)c(OC)c2)c1=O	none (no result: GIRK2 act)
CCOC(=O)C1C(=O)CC(C)(O)C(C(=O)OCC)C1c1ccc(C)cc1 (centres undefined)	AMPAR-TARP mod active
Cc1cc(NC(=O)C(=O)NCC2CCN(C(C)C)CC2)c2ccccc2n1	AMPAR-TARP mod active
O=C(COc1ccc(C(=O)c2ccccc2)cc1)NCCn1nc(-c2cccs2)ccc1=O	none
COCCn1c(C(=O)Nc2ccc(F)c(Cl)c2)cc2c(=O)n(C)c(=O)n(C)c21	AMPAR-TARP mod active
COc1ccc(S(=O)(=O)Nc2nc(C(=O)Nc3ccc(Cl)cc3)cs2)cc1	none
